From PubChem BioAssay
Rows were chosen to be rich in hits. Some 3% of all compounds tested hit in one or more screens of this group.
ROMK mod – human ROMK K+ channel modulation, primary screen; B-score at 10 µM; P48048; AID 1918; hit rate 2% among 130,000; Tet-inducible ROMK, thallium flux fluorescence; actives lie on both sides;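 active = signal ratio slope over the read window, or its plate-corrected B-score, at least 3 SD from the plate mean, either direction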;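 note: B-score of the F/F0 ratio slope over 7 to 12 s after thallium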
Target sequence (P48048 whole entry, looked up): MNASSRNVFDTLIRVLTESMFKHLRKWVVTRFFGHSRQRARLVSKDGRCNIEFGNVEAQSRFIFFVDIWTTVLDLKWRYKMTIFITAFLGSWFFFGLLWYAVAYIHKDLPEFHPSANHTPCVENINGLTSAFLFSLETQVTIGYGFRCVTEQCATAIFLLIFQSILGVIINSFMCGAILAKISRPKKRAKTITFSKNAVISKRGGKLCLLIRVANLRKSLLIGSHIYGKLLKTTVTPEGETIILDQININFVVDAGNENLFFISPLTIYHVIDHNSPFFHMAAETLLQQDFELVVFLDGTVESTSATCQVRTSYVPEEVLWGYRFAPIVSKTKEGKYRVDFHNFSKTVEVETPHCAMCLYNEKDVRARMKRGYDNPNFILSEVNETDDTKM
Insulin prom inh – TRM-6 insulin promoter activity inhibition | TRM-6 cells (human fetal islet line), insulin promoter-eGFP reporter, imaging; reporter expression induced with tamoxifen | inhibition, % at 2 µM | hit rate 0.9% among 130,000 | AID 1273;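 active = inhibition above the mean plus 3 SD, with well images judged a real hit on visual review, cut at about 60% in these data, passing the limit was not always enough; inconclusive = inhibition over the cutoff but images rejected on review; inactive = inhibition not above the cutoff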
Measles CPE – protection of cells from measles virus | Measles virus-infected cells, CPE protection, absorbance | protection (pct of control), % at 4 µM | hit rate 1.5% among 140,000 | AID 841; in the data active = protection mostly above about 24%, no sharp cut-off; inactive = mostly below about 26%
sdo1 growth – restores growth of sdo1-depleted yeast. S. cerevisiae sdo1-depleted JHY4D growth rescue, OD600 30 h; stronger effect = higher value; pdr5 snq2 efflux-pump mutant strain. z-score at 10 µM. hit rate 0.21% among 140,000. AID 817;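 active = z-score above 3 at both the 24 hr and the 30 hr optical density reads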;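 note: z-score against mean and SD of all compound wells on the same plate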
ROMK retest – retested hit modulating human ROMK potassium channel | shares compounds with ROMK mod | ROMK thallium flux, fluorescence ratio; stronger effect = lower value | normalized thallium flux (F/F0 slope) at 10 µM | hit rate 54% among 3,000 | AID 1917;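 active = Flux at 10 µM at least 3 SD below or above vehicle control mean in one or both replicates; inconclusive = no clear call, values can overlap the other calls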
Numbers without * were called inactive; i = inactive; ? = inconclusive; / = no result shown.

SMILES | ROMK mod | Insulin prom inh | Measles CPE | sdo1 growth | ROMK retest
C=CCn1c(SCC(=O)Nc2cc3oc4ccccc4c3cc2OC)nnc1-c1cnccn1 | / | 33 | 3 | -1.6 | 0.065*
c1ccc(N2CCN(c3nc4ccccc4[nH]3)CC2)nc1 | -0.53 | ? | / | / | /
O=C(CCCC(=O)N1CCN(c2ccc([N+](=O)[O-])cc2)CC1)c1ccccc1 | -3.2* | 28 | 3 | 0.6 | 0.058*
O=S(=O)(NCc1cccnc1)c1cccc2cccnc12 | -0.53 | -68 | 1 | 0.19 | /
CC1CCC(C(C)C)C(OC(=O)Cn2c(-c3ccc(Cl)cc3)[n+](C)c3ccccc32)C1 (configuration not stated) | -8* | / | / | / | 0.043*
COc1cc2c(C(=O)N3CCN(c4cccc(Cl)c4)CC3)cn(C)c(=O)c2cc1OC | -0.84 | -3 | 18 | 0.07 | /
c1ccc(-c2nnc(-c3ccccc3)c(-c3c[nH]c4ccccc34)n2)cc1 | / | 23 | 3 | 0.02 | /
COC(=O)Nc1ccc(S(=O)(=O)Nc2ccc(C)cc2)cc1 | 0.22 | -3 | 10 | 0.44 | /
O=C(Cn1ncc(Cl)c(Cl)c1=O)N1CCc2ccccc21 | -3.3* | -431 | / | / | ?
CCC(=O)NC(NC(=S)Nc1c(C)n(C)n(-c2ccccc2)c1=O)C(Cl)(Cl)Cl (configuration not stated) | / | / | 16 | 1.4 | /
CC1CCCC(C)N1CC(O)COc1c(F)cc(Br)cc1F (configuration not stated) | -0.18 | / | / | / | /
COc1coc(C(O)CN)cc1=O (configuration not stated) | 1.9 | 13 | 1 | 1.4 | /
CN(C)CCN1C(=O)C(O)=C(C(=O)c2ccco2)C1c1ccccc1F (configuration not stated) | / | 6 | 6 | -0.23 | 0.076
CCOCCCNC(=O)c1ccc2c(c1)N=C(CC)c1cc(Br)ccc1S2 | 4.1* | -273 | / | / | 0.084
COc1ccc(N=Cc2c(O)c3ccccc3n2C(C)=O)cc1 | / | / | / | / | 0.033*
COc1cc(C(=O)N/N=C/c2sccc2C)cc(OC)c1OC | 5.1* | -233 | / | / | ?
CC(C)=CCC/C(C)=C/CCC(C)NCCN1CCNCC1 (configuration not stated) | -3.3* | / | 4 | -1.9 | 0.054*
COc1ccc(S(=O)(=O)n2[nH]c(=O)c(CCO)c2C)c([N+](=O)[O-])c1 | -0.57 | -12 | / | / | /
S=C(Nc1ccc(Cl)cc1)c1sc(N2CCCCC2)nc1N1CCOCC1 | -0.16 | -8 | 10 | 0.53 | /
Cc1nc([N+](=O)[O-])c(Sc2nc3ccc([N+](=O)[O-])cc3[nH]2)n1Cc1ccccc1 | 0.52 | -4 | 9 | -0.35 | /
CN(Cc1ccccc1)c1ccc2nnc(-c3ccccc3)n2n1 | -3.7* | -100 | 5 | -1.7 | 0.065*
CCCn1c(SC(C(=O)Nc2cccc(OC)c2)c2ccccc2)nc2ccccc2c1=O (configuration not stated) | -0.39 | -13 | 15 | -0.09 | /
CC(C)C(=O)O/N=C(\N)c1ccc(Oc2ccc(Cl)cc2)c([N+](=O)[O-])c1 | 0.74 | / | / | / | /
O=C(NC(Cc1c[nH]c2ccccc12)C(=O)Nc1ccc(F)c([N+](=O)[O-])c1)c1cccs1 (configuration not stated) | / | / | 35 | 0.42 | /
COc1ccc(NC(=O)C2CCN(C(=O)c3ccccc3)CC2)cc1OC | / | / | 24 | 2.2 | /
SMILES | ROMK mod | Insulin prom inh | Measles CPE | sdo1 growth | ROMK retest
CCCC(=O)Nc1ccc(NC(=O)c2ccco2)c(OC)c1 | 0.51 | -15 | 11 | 1.2 | /
COC(=O)/C=C1/SC(=NC(=O)c2ccc(F)cc2)NC1=O | / | / | / | / | 0.048*
C/C(=N\Nc1ccc([N+](=O)[O-])cc1)c1cccc(N)c1 | -0.056 | / | 18 | -1.4 | /
CN(CC1CCOCC1)C(=O)CC1C(=O)NCCN1Cc1ccc(-c2ccccc2)cc1 (configuration not stated) | -4.1* | / | / | / | 0.074
CC(=O)Nc1cccc(C(=O)/C=C/c2ccc(/C=C/C(=O)c3cccc(NC(C)=O)c3)cc2)c1 | / | / | 0 | -1.2 | /
COc1ccccc1N1CCN(c2nc(-c3ccccc3)cc(C(F)(F)F)n2)CC1 | -0.42 | -80 | 4 | -0.16 | /
Cc1cc(C)c(S(=O)(=O)N(C)CC(N)=O)c(C)c1 | / | -36 | 4 | 0.5 | /
C=C(C)Cn1c(-c2ccncc2)n[nH]c1=S | 0.98 | 0 | / | / | /
CCOC(=O)N1CCN(S(=O)(=O)c2ccc3c(c2)OCC(=O)N3)CC1 | -2.5* | / | / | 1.1 | 0.058*
COc1cc(C2CC(=O)c3cnc(N)nc3C2)cc(OC)c1OC (configuration not stated) | 3.9* | 42 | -1 | 1.1 | 0.072
CCN1/C(=C/c2ccc3cc(C)cc(C)c3[n+]2CC)Sc2cc(C)ccc21 | -5.2* | -413 | / | / | 0.045*
Cc1ccc(CCNc2ccc3ccccc3c2)cn1 | -1.4 | 49 | 11 | -1.2 | /
Cc1ccc(-n2c(=O)cc(N3CC(C)OC(C)C3)[nH]c2=O)cc1 (configuration not stated) | 0.75 | 12 | / | / | /
Nc1ccc(NC(=O)c2cccs2)cc1 | 0.49 | / | / | / | /
CC(=O)C1(C)OC(N)=C(C#N)C(c2ccccc2)C1(C#N)C#N (configuration not stated) | -3.3* | -24 | 21 | -0.32 | ?
C=CCSc1nnc(NC(=O)c2nc(SCC)ncc2Cl)s1 | / | 0 | 11 | -1.6 | /
Cc1nn(-c2ccccc2)c(N2CCCC2)c1/C=C1\N=C(c2ccc(F)cc2)OC1=O | -1.5* | 33 | 6 | -0.72 | 0.066*
CC1CCCCC1NC(=O)CN1C(=O)CSc2cc(S(=O)(=O)N3CCCCCC3)ccc21 (configuration not stated) | -4.5* | -78 | 3 | 0.31 | 0.065*
C#CCONC(=O)c1cc(OCC(F)(F)F)ccc1OCC(F)(F)F | / | -4 | 1 | -0.91 | /
Cc1cccc(N2C(=S)NC3c4ccccc4OC2(C)C3C(=O)N(C)C)c1 (configuration not stated) | -4.4* | 36 | / | / | 0.064*
CNC(=O)/C(C#N)=C/c1c(N(Cc2ccccc2)Cc2ccccc2)nc2c(C)cccn2c1=O | / | / | 30 | -1.2 | 0.059*
CCc1c(O)nc(SCC(=O)Nc2ccc3c(c2)CCC3)[nH]c1=O | 0.3 | 6 | 20 | 0.2 | /
CC(C)(C)N(NC(=O)Nc1ccc(Cl)c(Cl)c1)C(=O)c1ccccc1 | / | 23 | 7 | 0.18 | 0.077
COc1ccc(Nc2nnc(SCC(=O)c3cc(C)n(CC4CCCO4)c3C)s2)cc1 (configuration not stated) | -0.52 | 13 | 4 | -0.7 | /
CC(O)CNCCCCOc1ccc(OCc2ccccc2)cc1 (configuration not stated) | -0.022 | / | / | / | /
SMILES | ROMK mod | Insulin prom inh | Measles CPE | sdo1 growth | ROMK retest
CC1=NOC(=O)/C1=C/c1ccc(N(C)C)cc1 | / | 23 | 14 | 0.86 | ?
CCC(CC)C(=O)Nc1cccc(/C(C)=N/NC(=O)c2ccccc2Cl)c1 | 0.3 | -10 | 8 | 0.24 | /
COCCNC(=O)/C(C#N)=C/c1ccc(O)c([N+](=O)[O-])c1 | 0.88 | / | / | / | /
O=C(NC1CCCCC1)C(c1cccnc1)N(C(=O)CCl)c1cccc(Cl)c1 (configuration not stated) | -3.3* | i | 0 | -1.4 | 0.051*
O=[N+]([O-])/C=C\c1ccc(N2CCCC2)c(F)c1 | / | -77 | / | / | 0.042*
Oc1ccc(/C=N/NC(=S)NCCN2CCOCC2)c(O)c1 | 0.57 | / | / | / | /
CCNc1nc(NCC)n2c(SC(C)C(=O)c3ccc(C)cc3)nnc2n1 (configuration not stated) | / | / | 12 | 0.43 | /
Cc1cc(C)n(-c2cc(N3CCN(C(=O)c4ccccc4C)CC3)ccc2[N+](=O)[O-])n1 | / | -22 | / | / | /
Cc1ccc(CNCC(=O)Nc2cccc(S(=O)(=O)NC3=NCCCCC3)c2)cc1 | -2.6* | / | / | / | 0.064*
CC1(C)CC(=O)C2=C(C1)Nc1ncnn1C2c1cccs1 (configuration not stated) | -0.3 | 50 | / | / | /
